Experiment in all cases: DAPPL (digital affinity profiling via proximity ligation, sequencing); 10 mM Tris-HCl pH 7.5, 50 mM NaCl, 1 mM DTT, 4% glycerol, room temperature, 30 min; GST-TFs on glutathione beads, 16-mer random dsDNA library, 0.1% formaldehyde crosslink after washing; high values mean tight binding
Details in all cases: protein: recombinant; tags: N-terminal GST; dsDNA, one strand shown

One assay deals with T1, ERF (Homo sapiens, UniProt P50548 1-548).
T1 sequence: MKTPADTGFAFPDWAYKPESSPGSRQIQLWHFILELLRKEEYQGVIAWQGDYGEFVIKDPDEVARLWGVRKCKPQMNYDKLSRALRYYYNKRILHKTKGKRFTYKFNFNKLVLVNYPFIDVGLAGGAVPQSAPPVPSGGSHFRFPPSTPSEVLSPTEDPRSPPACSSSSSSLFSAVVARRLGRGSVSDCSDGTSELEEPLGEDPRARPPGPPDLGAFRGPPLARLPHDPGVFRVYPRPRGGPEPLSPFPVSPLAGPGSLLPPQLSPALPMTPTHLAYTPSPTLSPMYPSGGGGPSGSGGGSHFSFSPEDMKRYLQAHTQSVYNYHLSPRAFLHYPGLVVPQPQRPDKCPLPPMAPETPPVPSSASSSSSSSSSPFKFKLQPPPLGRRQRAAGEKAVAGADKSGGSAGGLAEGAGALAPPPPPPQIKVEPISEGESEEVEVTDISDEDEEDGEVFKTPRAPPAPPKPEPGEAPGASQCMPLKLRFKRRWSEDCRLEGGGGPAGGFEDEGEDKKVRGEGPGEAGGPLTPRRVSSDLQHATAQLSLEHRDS
The method, boiled down: (§1)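 Pools were built from human transcription factors expressed in yeast as GST fusions, captured on glutathione beads and DNA-barcoded, along with a tag-only sample. Incubation with 200 nmole of a 16-mer random double-stranded DNA library lasted 30 min at room temperature in Tris/NaCl/DTT/glycerol buffer, and was followed by washing, 0.1% formaldehyde crosslinking, proximity ligation, PCR amplification and Illumina NextSeq500 sequencing. Binding signal is the quotient of each hexamer's read frequency for a factor and its frequency for the tag-only sample.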

The next assay has as its target T2, ETV3L (Homo sapiens, UniProt Q6ZN32 1-361).
T2 sequence: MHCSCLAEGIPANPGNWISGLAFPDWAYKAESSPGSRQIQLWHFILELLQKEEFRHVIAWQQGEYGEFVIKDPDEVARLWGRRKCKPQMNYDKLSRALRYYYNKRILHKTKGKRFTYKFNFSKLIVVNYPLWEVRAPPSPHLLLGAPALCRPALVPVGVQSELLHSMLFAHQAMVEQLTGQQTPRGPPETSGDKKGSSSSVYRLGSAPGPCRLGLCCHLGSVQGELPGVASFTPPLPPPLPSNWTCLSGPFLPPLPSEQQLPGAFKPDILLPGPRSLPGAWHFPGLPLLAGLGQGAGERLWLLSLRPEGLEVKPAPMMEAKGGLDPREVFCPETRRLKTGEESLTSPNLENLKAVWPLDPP
The method, boiled down:
as §1

The target of the next assay is T3, ETS2 (Homo sapiens, UniProt P15036 1-469).
T3 sequence: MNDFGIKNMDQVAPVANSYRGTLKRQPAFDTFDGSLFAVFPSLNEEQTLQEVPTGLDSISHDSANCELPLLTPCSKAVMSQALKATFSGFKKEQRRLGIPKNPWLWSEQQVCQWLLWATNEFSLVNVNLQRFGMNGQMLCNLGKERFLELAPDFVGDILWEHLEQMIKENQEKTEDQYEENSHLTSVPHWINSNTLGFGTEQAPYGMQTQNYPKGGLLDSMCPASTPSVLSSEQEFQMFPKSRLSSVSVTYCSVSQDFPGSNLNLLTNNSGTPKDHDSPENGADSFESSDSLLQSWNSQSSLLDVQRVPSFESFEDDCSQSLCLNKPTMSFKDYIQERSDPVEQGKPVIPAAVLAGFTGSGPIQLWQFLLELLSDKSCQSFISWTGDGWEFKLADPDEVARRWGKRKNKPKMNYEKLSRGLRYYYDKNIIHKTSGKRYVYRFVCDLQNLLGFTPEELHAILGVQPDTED
The method, boiled down:
as §1

For a further assay, the target named is T4, SPDEF (Homo sapiens, UniProt O95238 1-335).
T4 sequence: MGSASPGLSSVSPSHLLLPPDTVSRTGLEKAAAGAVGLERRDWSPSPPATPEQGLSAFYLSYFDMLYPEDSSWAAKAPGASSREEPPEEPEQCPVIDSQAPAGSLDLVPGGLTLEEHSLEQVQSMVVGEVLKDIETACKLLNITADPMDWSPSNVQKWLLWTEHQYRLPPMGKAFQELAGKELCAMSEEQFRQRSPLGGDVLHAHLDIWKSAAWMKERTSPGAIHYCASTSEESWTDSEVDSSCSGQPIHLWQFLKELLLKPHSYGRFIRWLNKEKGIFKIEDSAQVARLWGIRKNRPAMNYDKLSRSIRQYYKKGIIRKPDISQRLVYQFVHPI
The method, boiled down:
as §1

A further assay addresses T5, ETV7 (Homo sapiens, UniProt Q9Y603 1-341).
T5 sequence: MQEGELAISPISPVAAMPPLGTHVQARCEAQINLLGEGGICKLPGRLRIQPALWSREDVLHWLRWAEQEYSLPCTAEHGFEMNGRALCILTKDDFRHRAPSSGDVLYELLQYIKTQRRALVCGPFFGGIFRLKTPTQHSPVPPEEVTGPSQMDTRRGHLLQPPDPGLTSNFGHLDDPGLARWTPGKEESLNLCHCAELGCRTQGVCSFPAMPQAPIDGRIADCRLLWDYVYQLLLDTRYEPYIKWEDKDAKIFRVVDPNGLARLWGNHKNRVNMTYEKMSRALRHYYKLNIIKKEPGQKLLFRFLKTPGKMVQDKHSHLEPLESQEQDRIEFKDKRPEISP
In a few lines: as §1

Another assay deals with T6, ELF5 (Homo sapiens, UniProt Q9UKW6-2 1-255).
T6 sequence: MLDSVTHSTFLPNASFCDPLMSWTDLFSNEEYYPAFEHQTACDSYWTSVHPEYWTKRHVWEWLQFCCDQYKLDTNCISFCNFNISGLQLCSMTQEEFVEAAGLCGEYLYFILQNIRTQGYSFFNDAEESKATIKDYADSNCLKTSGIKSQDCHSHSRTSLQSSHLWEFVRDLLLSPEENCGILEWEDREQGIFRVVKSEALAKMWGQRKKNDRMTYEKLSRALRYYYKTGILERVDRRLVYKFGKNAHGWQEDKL
The method, boiled down: as §1

A further assay deals with T7, ETV3 (Homo sapiens, UniProt P41162-2 1-143).
T7 sequence: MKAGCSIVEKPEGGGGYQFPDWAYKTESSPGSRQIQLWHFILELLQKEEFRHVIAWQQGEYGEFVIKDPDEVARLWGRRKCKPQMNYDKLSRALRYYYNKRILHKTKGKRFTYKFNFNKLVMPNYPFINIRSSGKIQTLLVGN
The method, boiled down:
as §1

The next assay addresses ETV6 (Homo sapiens, UniProt P41212 1-452). In a few lines:
as §1

Chain of ETV6 (P41212 whole entry): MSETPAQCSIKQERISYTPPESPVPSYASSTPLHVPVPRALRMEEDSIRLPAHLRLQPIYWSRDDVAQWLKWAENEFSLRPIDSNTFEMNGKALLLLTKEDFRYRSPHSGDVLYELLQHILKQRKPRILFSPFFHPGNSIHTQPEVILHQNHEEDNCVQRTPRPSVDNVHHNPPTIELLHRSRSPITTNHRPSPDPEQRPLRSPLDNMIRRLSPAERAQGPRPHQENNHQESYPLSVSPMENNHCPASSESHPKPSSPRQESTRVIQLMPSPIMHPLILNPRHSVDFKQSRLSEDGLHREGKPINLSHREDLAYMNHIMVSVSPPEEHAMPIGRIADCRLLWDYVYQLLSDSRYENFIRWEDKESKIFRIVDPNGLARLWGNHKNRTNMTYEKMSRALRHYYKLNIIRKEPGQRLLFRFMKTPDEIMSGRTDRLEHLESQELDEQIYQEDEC

With TCTCCA, the binding signal with ERF is 1.42 fold enrichment (6-mer frequency, TF over GST control); with ETV3L, 1.58 fold enrichment (6-mer frequency, TF over GST control); in the assay with ETS2, 1.53 fold enrichment (6-mer frequency, TF over GST control); with SPDEF, 1.5 fold enrichment (6-mer frequency, TF over GST control); with ETV7 it was 1.31 fold enrichment (6-mer frequency, TF over GST control); with ELF5, 1.37 fold enrichment (6-mer frequency, TF over GST control). Further, the binding signal in the assay with ETV3 was 1.41 fold enrichment (6-mer frequency, TF over GST control); with ETV6, 1.4 fold enrichment (6-mer frequency, TF over GST control).
Take ATATCC: the binding signal with ERF is 2.67 fold enrichment (6-mer frequency, TF over GST control); with ETV3L, 2.57 fold enrichment (6-mer frequency, TF over GST control); with ETS2 it was 2.76 fold enrichment (6-mer frequency, TF over GST control); in the assay with SPDEF, 4.48 fold enrichment (6-mer frequency, TF over GST control); with ETV7 it was 2.25 fold enrichment (6-mer frequency, TF over GST control); in the assay with ELF5 it was 3.58 fold enrichment (6-mer frequency, TF over GST control). Moreover, the binding signal is 2.89 fold enrichment (6-mer frequency, TF over GST control) with ETV3 and 2.64 fold enrichment (6-mer frequency, TF over GST control) in the assay with ETV6.
Turning to TTTATA, the binding signal with ERF is 1.4 fold enrichment (6-mer frequency, TF over GST control); in the assay with ETV3L, 1.42 fold enrichment (6-mer frequency, TF over GST control); in the assay with ETS2 it was 1.4 fold enrichment (6-mer frequency, TF over GST control); with SPDEF, 1.3 fold enrichment (6-mer frequency, TF over GST control); in the assay with ETV7 it was 1.43 fold enrichment (6-mer frequency, TF over GST control); in the assay with ELF5, 1.27 fold enrichment (6-mer frequency, TF over GST control). For the same sequence, the binding signal in the assay with ETV3 is 1.32 fold enrichment (6-mer frequency, TF over GST control); with ETV6 it was 1.38 fold enrichment (6-mer frequency, TF over GST control).
As to GCTATA, the binding signal in the assay with ERF is 1.16 fold enrichment (6-mer frequency, TF over GST control); with ETV3L, 1.08 fold enrichment (6-mer frequency, TF over GST control); in the assay with ETS2, 1.14 fold enrichment (6-mer frequency, TF over GST control); in the assay with SPDEF, 1.21 fold enrichment (6-mer frequency, TF over GST control); in the assay with ETV7 it was 1.18 fold enrichment (6-mer frequency, TF over GST control); in the assay with ELF5, 1.15 fold enrichment (6-mer frequency, TF over GST control). Moreover, the binding signal with ETV3 is 1.18 fold enrichment (6-mer frequency, TF over GST control); with ETV6, 1.14 fold enrichment (6-mer frequency, TF over GST control).
TTCCTT: the binding signal with ERF was 1.77 fold enrichment (6-mer frequency, TF over GST control); in the assay with ETV3L, 1.91 fold enrichment (6-mer frequency, TF over GST control); in the assay with ETS2, 1.94 fold enrichment (6-mer frequency, TF over GST control); with SPDEF, 1.77 fold enrichment (6-mer frequency, TF over GST control); with ETV7 it was 1.92 fold enrichment (6-mer frequency, TF over GST control); in the assay with ELF5, 3.67 fold enrichment (6-mer frequency, TF over GST control). The binding signal in the assay with ETV3 is 2.13 fold enrichment (6-mer frequency, TF over GST control); in the assay with ETV6 it was 2.1 fold enrichment (6-mer frequency, TF over GST control).
Turning to ACATTT, the binding signal with ERF is 1.54 fold enrichment (6-mer frequency, TF over GST control); in the assay with ETV3L it was 1.49 fold enrichment (6-mer frequency, TF over GST control); in the assay with ETS2, 1.42 fold enrichment (6-mer frequency, TF over GST control); with SPDEF it was 1.41 fold enrichment (6-mer frequency, TF over GST control); with ETV7 it was 1.46 fold enrichment (6-mer frequency, TF over GST control); with ELF5, 1.59 fold enrichment (6-mer frequency, TF over GST control). In addition, the binding signal in the assay with ETV3 is 1.56 fold enrichment (6-mer frequency, TF over GST control); with ETV6, 1.56 fold enrichment (6-mer frequency, TF over GST control).
As to AACCAA, the binding signal in the assay with ERF was 1.25 fold enrichment (6-mer frequency, TF over GST control); in the assay with ETV3L, 1.15 fold enrichment (6-mer frequency, TF over GST control); in the assay with ETS2, 1.23 fold enrichment (6-mer frequency, TF over GST control); with SPDEF, 1.21 fold enrichment (6-mer frequency, TF over GST control); with ETV7, 1.2 fold enrichment (6-mer frequency, TF over GST control); in the assay with ELF5, 1.16 fold enrichment (6-mer frequency, TF over GST control). For the same sequence, the binding signal is 1.18 fold enrichment (6-mer frequency, TF over GST control) in the assay with ETV3 and 1.29 fold enrichment (6-mer frequency, TF over GST control) with ETV6.

For the origin of these results see paper PMC7862700, “An all-to-all approach to the identification of sequence-specific readers for epigenetic DNA modifications on cytosine”.
